The results in this text go back to PubChem BioAssay (NCI).

Structures are written as SMILES. Several values for one entry are separate records, joined by “and”; a condition that tells them apart may be missing. Equal values may be shown once. About 83,000 compounds went through this panel and 20% of them were active in at least one assay; those are over-represented in the sample as a whole.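 Step 1: grow cells in 96-well plates. Step 2: add test compound at a single concentration. Step 3: incubate 48 h. Step 4: record percent growth.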 Activity calls are given as the source filed them. The calls were made as follows: active = growth percent below 10; inactive = the rest.

What all share (assay): NCI-60 one-dose screen, 48 h (100 = growth as untreated, 0 = no growth, -100 = all killed)
What all share (conditions): 10 µM unless noted

The subject of assay [1] is HCT-15 colon.
In assay [2] the test system is HT29 colon.
The subject of assay [3] is SNB-75 CNS.
Assay [4] has as its system SNB-19 CNS.
The subject of assay [5] is U251 CNS.
For assay [6], the system named is PC-3 prostate.
Assay [7] deals with SK-MEL-5 melanoma.
For assay [8], the system named is UACC-62 melanoma.
Assay [9] has as its system LOX IMVI melanoma.
Assay [10] has as its system SK-MEL-28 melanoma.
Assay [11] concerns SK-MEL-2 melanoma.
The test system of assay [12] is EKVX NSCLC.
Assay [13] has as its system SN12C renal.
Assay [14] deals with UO-31 renal.
Assay [15] concerns TK-10 renal.
Assay [16] relates to ACHN renal.
For assay [17], the system named is CAKI-1 renal.
Assay [18] concerns A498 renal.
Assay [19] has as its system CCRF-CEM leukemia.
Assay [20] deals with MOLT-4 leukemia.

`COc1cc(OC)cc(-c2ccc(-c3ccc(C(=N)N)cn3)s2)c1`: the growth in assay [1] was 41.7% (inactive); in assay [2] it was 37.2% (inactive); in assay [3] it was 94.6% (inactive); in [4], 92.1% (inactive); in assay [5] it was 5.78% (active); in [6], 69.1% (inactive). The growth in [7] was 80.5% (inactive); in [8], 98.2% (inactive); in assay [9], 14% (inactive); in assay [10] it was 109% (inactive); in [11], 104% (inactive); in assay [12] it was 95.6% (inactive). In addition, the growth in assay [13] is 79.2% (inactive); in assay [14], 94.2% (inactive); in [15], 113% (inactive); in assay [16], 75% (inactive); in assay [17], 69.8% (inactive); in [18], 102% (inactive). Also, the growth in [19] is 8.54% (active); in [20], 49.3% (inactive).

Regarding `CN1CCN(CCCN2c3ccccc3Sc3ccc(Cl)cc32)CC1`, the growth in assay [1] is 68.8% (inactive) and 80.8% (inactive); in assay [2], 25.2% (inactive) and 35.9% (inactive); in assay [3], 45.2% (inactive) and 57.4% (inactive); in assay [4] it was 89.7% (inactive) and 91.4% (inactive); in [5] it was 54.6% (inactive) and 68% (inactive); in assay [6], 56.2% (inactive) and 53.6% (inactive). For the same compound, the growth was 17.6% (inactive) and 62.1% (inactive) in assay [7]; 33.1% (inactive) in assay [8]; 54.4% (inactive) and 71.8% (inactive) in assay [9]; -18.1% (active) and 67.7% (inactive) in [10]; 106% (inactive) in assay [11]; 75% (inactive) and 77.4% (inactive) in assay [12]. Besides, the growth in assay [13] was 64% (inactive) and 76.7% (inactive); in [14] it was 54.5% (inactive); in assay [15] it was 74.9% (inactive) and 85.8% (inactive); in assay [16], 62.9% (inactive) and 85.2% (inactive); in [17] it was 55.2% (inactive) and 60.7% (inactive); in [18], 82.2% (inactive) and 79.4% (inactive). For the same compound, the growth was 80.1% (inactive) and 75.9% (inactive) in assay [19]; 70.3% (inactive) and 73.9% (inactive) in assay [20].

In the case of `CCN(CC)CC#CCOC(=O)[C@]1(C)CCC[C@]2(C)c3ccc(C(C)C)cc3CC[C@@H]12`, the growth is 52.4% (inactive) in [1]; 46.5% (inactive) in assay [2]; 97.5% (inactive) in assay [3]; 92% (inactive) in assay [4]; 79.7% (inactive) in [5]; 64.3% (inactive) in assay [6]. Moreover, the growth in assay [7] is 77.1% (inactive); in assay [8], 71.8% (inactive); in assay [9] it was 92.6% (inactive); in [10] it was 84.8% (inactive); in assay [11], 98.6% (inactive); in assay [12], 86.6% (inactive). The growth in [13] was 83.8% (inactive); in [14], 65% (inactive); in assay [15], 102% (inactive); in assay [16] it was 92.1% (inactive); in assay [17], 94.5% (inactive); in [18] it was 82.9% (inactive). Further, the growth was 4.53% (active) in assay [19] and 82.9% (inactive) in [20].

For the compound `Cc1ccc(-c2nc3nc(-c4ccc(Br)cc4)nc(N4CCCNCC4)c3o2)cc1`, the growth in assay [1] was -84.5% (active); in assay [2] it was -85.3% (active); in assay [3] it was 96.2% (inactive); in [4], -47.3% (active); in [5], -76.6% (active); in assay [6], -52% (active). For the same compound, the growth in assay [7] is 92.6% (inactive); in assay [8], 101% (inactive); in assay [9] it was -85.1% (active); in [10] it was 103% (inactive); in assay [11], 108% (inactive); in [12], 114% (inactive). The growth in [13] was -77.4% (active); in [14], 63.4% (inactive); in assay [15], 19.9% (inactive); in assay [16] it was -95.4% (active); in assay [17], -50.5% (active); in assay [18], 80.5% (inactive). For the same compound, the results for the growth in assay [19] and in [20] were -64.4% (active) and -56.8% (active), respectively.

On to `COc1cc(NS(=O)(=O)C(C)C)cc(-c2cc(-c3ccc(N4CCNCC4)cc3)cnc2N)c1`, for which the growth is 112% (inactive) in assay [1]; 31.9% (inactive) in assay [2]; 53.7% (inactive) in assay [3]; 94.2% (inactive) in [4]; 77.1% (inactive) in assay [5]; 72% (inactive) in assay [6]. For the same compound, the growth is 102% (inactive) in [7]; 110% (inactive) in assay [8]; 67.3% (inactive) in assay [9]; 107% (inactive) in [10]; 117% (inactive) in assay [11]; 109% (inactive) in assay [12]. The growth in [13] was 64.6% (inactive); in [14], 70% (inactive); in [15] it was 115% (inactive); in assay [16], 93.2% (inactive); in assay [17] it was 87.1% (inactive); in assay [18] it was 75.3% (inactive). The growth in assay [19] is 66.7% (inactive); in assay [20], 37.2% (inactive).

Consider `O=C1C(c2c[nH]c3ccccc23)=C(c2coc3cc(Br)ccc23)C(=O)N1O`, for which the growth in assay [1] is 97.2% (inactive); in [2] it was 103% (inactive); in assay [3], 65.4% (inactive); in assay [4], 103% (inactive); in assay [5], 101% (inactive); in [6], 89.6% (inactive). Further, the growth in assay [7] was 97.2% (inactive); in [8] it was 84.7% (inactive); in assay [9], 62.2% (inactive); in [10] it was 111% (inactive); in assay [11] it was 97.4% (inactive); in assay [12], 84.3% (inactive). The growth in assay [13] is 97.9% (inactive); in assay [14], 73.4% (inactive); in assay [15] it was 137% (inactive); in [16] it was 110% (inactive); in assay [17], 100% (inactive); in [18], 54.4% (inactive). The growth in assay [19] was 89.4% (inactive); in [20] it was 98.9% (inactive).

Turning to `Cc1ccc(/C=C2\COc3ccc(O)c(O)c3C2=O)cc1`, the growth in assay [1] was -16.5% (active); in assay [2] it was 12.9% (inactive); in assay [3] it was 13.5% (inactive); in assay [4], 24.8% (inactive); in assay [5] it was -3.38% (active); in assay [6] it was -10.4% (active). Further, the growth in [7] was 1.84% (active); in [8], -19.7% (active); in assay [9], -83.3% (active); in assay [10], 35.6% (inactive); in assay [11], 48.8% (inactive); in [12], 28.2% (inactive). The growth in assay [13] is -77.6% (active); in [14], -97.3% (active); in [15] it was 8.12% (active); in [16] it was -77.6% (active); in assay [17] it was -27.6% (active); in [18], 6.45% (active). Also, the growth was 3.17% (active) in assay [19] and 1.48% (active) in assay [20].
